Assay [1] deals with Voltage-gated inwardly rectifying potassium channel KCNH2 (Homo sapiens) (UniProt Q12809). As to the kind of experiment: qHTS Assay for Small Molecule Inhibitors of the Human hERG Channel Activity (AID 588834).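 Note: lower thallium flux fluorescence means stronger hERG block; nearly all actives have a fitted effect of over 50% in size.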 Note: potency is the fitted concentration of half-maximal effect. Put shortly:
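Concentration-response qHTS measuring drop in thallium-sensitive dye signal. U2OS cells carrying BacMam hERG; compound exposure ~10 min, then stimulation buffer and 2 min read at 1 sec intervals.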
(qHTS replaces the single test concentration by a dilution series.)

Assay [2] has as its target Luciferin 4-monooxygenase (Photinus pyralis) (UniProt P08659). The assay is described as follows: Biochemical firefly luciferase enzyme assay for NPC (AID 624030). Note: nearly all actives have a fitted effect of over 70% in size. Note: potency is the fitted concentration of half-maximal effect. Put shortly:
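Purified P. pyralis luciferase at 10 nM in 50 mM Tris Acetate (final), luminescence read within 5 minutes of enzyme addition to compounds. Activity normalised to PTC124 versus DMSO; concentration-response curves classed by r2, magnitude and activity.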

Assay [3] in a line: S16 Schwann cell viability assay (CellTiter-Glo assay) (AID 624031).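 Note: native untransfected S16 rat Schwann cells; cellular ATP luminescence as a viability measure; plate controls were DMSO-treated cells for no effect and cell-free wells for full effect; nearly all actives have a fitted effect of over 70% in size.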 In a few lines: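 Parental S16 cells, 24 h compound, 37 °C. ATP-luminescence viability; DMSO = 0% activity, empty wells as reference; curves classified by fit quality and efficacy.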
Background: Cellular ATP, detected with luciferase, serves as a proxy for viable cell number.

Assay [4] can be described thus: S16 Schwann cell PMP22 intronic element beta-lactamase assay (AID 624044; calls by dose curve;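 note: 0% = DMSO and -100% = potassium clavulanate positive control; nearly all actives have a fitted effect of over 15% in size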). As to conditions: S16 rat Schwann cells, PMP22 element beta-lactamase FRET, 24 h; ratio activity, negative = inhibition: at 38.3 µM (top of the series) unless noted. In a few lines: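 Rat S16 Schwann cells with beta-Lac driven by a PMP22 intronic element, compound-treated 24 h at 37 °C. LiveBLAzer FRET B/G read: 460 nm normalized to potassium clavulanate vs DMSO; 535 nm FRET as viability; concentration-effect curves classified.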

Assay [5] is described as follows: S16 Schwann cell PMP22 intronic element firefly luciferase assay (AID 624032). Note: nearly all actives have a fitted effect of over 30% in size. Note: potency is the fitted concentration of half-maximal effect. Put shortly: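 Rat S16 Schwann cells stably carrying firefly luciferase driven by a PMP22 intronic element, in 10% FBS, treated 24 h at 37 C. ONE-Glo luminescence normalized to PTC124 control and DMSO (0%); curves classed by r2, magnitude and activity.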

Inconclusive results are not listed. Unmarked numbers belong to inactive results. The source made the active and inactive calls. Unless noted, calls come from the whole dose curve; as a rule, active = well fitted curve in the direction sought with a large enough effect; inconclusive = small, poorly fitted or top-dose-only effect, or another doubt; inactive = no such curve, though single readings can be large; an effect the other way counts as inactive or inconclusive.

Sequence of Luciferin 4-monooxygenase (Photinus pyralis) (P08659 whole entry, looked up): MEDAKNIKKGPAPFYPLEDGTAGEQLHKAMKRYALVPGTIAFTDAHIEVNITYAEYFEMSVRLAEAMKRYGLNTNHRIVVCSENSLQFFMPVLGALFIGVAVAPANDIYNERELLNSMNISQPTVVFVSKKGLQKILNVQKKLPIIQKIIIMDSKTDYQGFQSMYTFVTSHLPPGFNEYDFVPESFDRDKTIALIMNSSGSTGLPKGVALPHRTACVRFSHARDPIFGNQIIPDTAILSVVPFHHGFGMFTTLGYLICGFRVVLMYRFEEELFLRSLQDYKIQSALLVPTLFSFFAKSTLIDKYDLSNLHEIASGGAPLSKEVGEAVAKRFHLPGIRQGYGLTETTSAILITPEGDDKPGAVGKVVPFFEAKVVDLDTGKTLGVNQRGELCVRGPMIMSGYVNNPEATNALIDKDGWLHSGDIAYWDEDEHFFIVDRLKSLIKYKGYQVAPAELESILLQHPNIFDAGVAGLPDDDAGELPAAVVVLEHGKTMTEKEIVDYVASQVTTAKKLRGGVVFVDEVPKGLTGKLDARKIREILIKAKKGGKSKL
Sequence of Voltage-gated inwardly rectifying potassium channel KCNH2 (Homo sapiens) (Q12809 whole entry, looked up): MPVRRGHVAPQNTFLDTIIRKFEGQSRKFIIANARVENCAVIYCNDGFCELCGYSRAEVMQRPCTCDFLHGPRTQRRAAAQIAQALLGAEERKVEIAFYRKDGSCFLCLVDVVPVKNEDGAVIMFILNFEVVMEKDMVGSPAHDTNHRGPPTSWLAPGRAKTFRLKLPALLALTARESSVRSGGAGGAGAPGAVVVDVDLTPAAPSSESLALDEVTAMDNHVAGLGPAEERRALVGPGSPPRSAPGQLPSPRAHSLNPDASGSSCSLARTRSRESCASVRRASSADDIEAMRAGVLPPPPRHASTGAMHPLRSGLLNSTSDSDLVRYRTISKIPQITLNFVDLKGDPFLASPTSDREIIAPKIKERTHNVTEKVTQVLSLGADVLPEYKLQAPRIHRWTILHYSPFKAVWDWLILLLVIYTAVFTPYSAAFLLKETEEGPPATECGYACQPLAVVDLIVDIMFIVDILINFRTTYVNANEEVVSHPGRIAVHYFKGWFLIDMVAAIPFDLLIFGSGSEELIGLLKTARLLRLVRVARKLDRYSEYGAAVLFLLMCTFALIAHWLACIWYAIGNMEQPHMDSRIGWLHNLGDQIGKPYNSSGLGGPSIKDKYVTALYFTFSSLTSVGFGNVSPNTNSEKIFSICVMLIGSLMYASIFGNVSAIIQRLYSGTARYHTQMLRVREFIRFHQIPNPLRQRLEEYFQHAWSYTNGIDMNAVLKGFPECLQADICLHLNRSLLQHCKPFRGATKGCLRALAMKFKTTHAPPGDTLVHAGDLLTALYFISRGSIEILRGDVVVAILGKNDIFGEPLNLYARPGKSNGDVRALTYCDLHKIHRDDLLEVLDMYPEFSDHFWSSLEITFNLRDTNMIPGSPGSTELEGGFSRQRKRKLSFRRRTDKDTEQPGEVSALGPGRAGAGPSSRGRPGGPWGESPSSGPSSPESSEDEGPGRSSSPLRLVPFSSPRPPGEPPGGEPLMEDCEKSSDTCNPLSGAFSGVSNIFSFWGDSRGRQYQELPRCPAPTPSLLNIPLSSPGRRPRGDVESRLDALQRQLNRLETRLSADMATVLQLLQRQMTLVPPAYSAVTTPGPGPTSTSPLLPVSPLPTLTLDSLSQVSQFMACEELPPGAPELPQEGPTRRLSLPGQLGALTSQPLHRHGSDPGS

For `CSc1nc2cc(Oc3cccc(Cl)c3Cl)c(Cl)cc2[nH]1`, the Potency in assay [1] is 31.6 µM (active). Moreover, the Potency result in assay [2] and in assay [3] was “inactive” in each case. Besides, the ratio activity, negative = inhibition in assay [4] was -0.19%.

`NC(=O)CC[C@@H]1NC(=O)[C@H](Cc2ccccc2)NC(=O)[C@H](Cc2ccc(O)cc2)NC(=O)[C@@H](N)CSSC[C@@H](C(=O)N2CCC[C@H]2C(=O)N[C@@H](CCCN=C(N)N)C(=O)NCC(N)=O)NC(=O)[C@H](CC(N)=O)NC1=O`: the Potency result in assay [1], in assay [2] and in assay [3] was “inactive” each time. The ratio activity, negative = inhibition in assay [4] was -1.23%.

Consider `COc1ccccc1N1CCN(CCCC(=O)c2ccc(F)cc2)CC1`, for which the Potency in assay [1] was 1.41 µM (active). Further, the Potency entry in assay [2] and in assay [3] was “inactive” throughout. In addition, the ratio activity, negative = inhibition in assay [4] is -14.3%.

For `CC1=C(/C=C/C(C)=C/C=C/C(C)=C/C(=O)Oc2c(C)c(C)c3c(c2C)CC[C@@](C)(CCC[C@H](C)CCC[C@H](C)CCCC(C)C)O3)C(C)(C)CCC1`, the Potency result in assay [1], in assay [2] and in assay [3] was “inactive” each time. Also, the Potency in assay [5] is 5.73 µM (active). The ratio activity, negative = inhibition in assay [4] is -26.4%.

`N[C@@H](Cc1cc(I)c(Oc2ccc(O)c(I)c2)c(I)c1)C(=O)O`: the Potency entry in assay [1], in assay [2] and in assay [3] was “inactive” in each case. For the same compound, in assay [4], the ratio activity, negative = inhibition was -3.84%.

On to `CNC(=O)OCc1cccc(COC(=O)NC)n1`, for which the Potency entry in assay [1], in assay [2], in assay [3] and in assay [5] was “inactive” throughout. In addition, in assay [4], the ratio activity, negative = inhibition is -18.3%.

On to `C=CC[C@@H]1/C=C(\C)C[C@H](C)C[C@H](OC)[C@H]2O[C@@](O)(C(=O)C(=O)N3CCCC[C@H]3C(=O)O[C@H](/C(C)=C/[C@@H]3CC[C@@H](O)[C@H](OC)C3)[C@H](C)[C@@H](O)CC1=O)[C@H](C)C[C@@H]2OC`, for which the Potency entry in assay [1] and in assay [2] was “inactive” throughout. In addition, the ratio activity, negative = inhibition in assay [4] is -24.4%.

For the compound `O=C1CCC(=O)N1CO`, the Potency entry in assay [1], in assay [3] and in assay [5] was “inactive” in each case.

For the compound `F[Si-2](F)(F)(F)(F)F`, the Potency entry in assay [1], in assay [2] and in assay [3] was “inactive” throughout. For the same compound, the ratio activity, negative = inhibition in assay [4] is 7.11%.

As for `CC/C=C\C/C=C\C/C=C\C/C=C\C/C=C\C/C=C\CCC(=O)O`, the Potency entry in assay [1], in assay [2] and in assay [5] was “inactive” throughout. In addition, the ratio activity, negative = inhibition in assay [4] was 0.57%.

As for `CC(C)CCC[C@@H](C)[C@H]1CC[C@H]2[C@@H]3CC[C@@H]4C[C@H](O)CC[C@]4(C)[C@H]3CC[C@]12C`, the Potency result in assay [1], in assay [2] and in assay [5] was “inactive” throughout.

For `O=S(=O)(O)CC(S)CS` (stereo not drawn), the Potency entry in assay [1] and in assay [3] was “inactive” each time.

On to `CC1C(=O)CC2C3(C)CCC2(C(C)C(=O)O)C(=O)C13` (stereo not drawn), for which the Potency result in assay [1], in assay [3] and in assay [5] was “inactive” throughout.

In the case of `C[C@@](Cc1ccc(O)c(O)c1)(NN)C(=O)O`, the Potency result in assay [1] and in assay [3] was “inactive” throughout.

As for `O=C(O)C1=C(CSc2nnnn2CS(=O)(=O)O)CS[C@@H]2[C@H](NC(=O)[C@H](O)c3ccccc3)C(=O)N12`, the Potency result in assay [1], in assay [3] and in assay [5] was “inactive” each time.

For `CCCCCCCCCCCC(=O)N(CCO)CCO`, the Potency result in assay [1], in assay [2] and in assay [5] was “inactive” each time. Besides, the ratio activity, negative = inhibition in assay [4] was 0%.

In the case of `O=C(Nc1ccc(O)cc1)c1ccccc1O`, the Potency entry in assay [1], in assay [3] and in assay [5] was “inactive” each time.

As to `CN1C(=O)OC(C)(C)C1=O`, the Potency entry in assay [1], in assay [3] and in assay [5] was “inactive” throughout.

Take `CCN(CC)CCCC(C)Nc1cc(/C=C/c2ccccc2Cl)nc2cc(Cl)ccc12` (stereo not drawn): the Potency in assay [1] is 14.1 µM (active). Moreover, the Potency result in assay [2] is “inactive”. Besides, in assay [4], the ratio activity, negative = inhibition was -1.08%.

Take `NC(=O)C1c2ccccc2CCc2ccccc21`: the Potency entry in assay [1], in assay [3] and in assay [5] was “inactive” in each case. The ratio activity, negative = inhibition in assay [4] is -1.01%.

Turning to `O=C(OCc1ccccc1)c1cccnc1`, the Potency result in assay [1] and in assay [3] was “inactive” throughout.

On to `CC(C)OC(=O)Nc1ccc2nc(-c3cscn3)[nH]c2c1`, for which the Potency entry in assay [1] and in assay [5] was “inactive” each time. Besides, the Potency in assay [2] is 9.07 µM (active).

`CN1CCCC(CN2c3ccccc3Sc3ccccc32)C1` (stereo not drawn): in assay [1], the Potency was 12.6 µM (active). Also, the Potency result in assay [2] and in assay [5] was “inactive” each time.

`Cc1cccc(C)c1NC(=O)C1CCCCN1C` (stereo not drawn): the Potency result in assay [1], in assay [3] and in assay [5] was “inactive” throughout.

`CCN(CC)CCC(=O)N1c2ccccc2Sc2ccc(Cl)cc21`: the values for the Potency in assay [1] and in assay [5] were 14.1 µM (active) and 10.2 µM (active), respectively. The Potency entry in assay [2] was “inactive”.

As for `Cc1cc(C)c(NC(=O)C[C@H](CC(=O)O)c2cccc3ccccc23)c(C(=O)N2CCC3(CCCC3)CC2)c1`, the Potency entry in assay [1], in assay [2] and in assay [5] was “inactive” in each case.

On to `Nc1ccc(N=Nc2ccccc2)c(N)n1`, for which the Potency entry in assay [1] and in assay [5] was “inactive” each time. In assay [2], the Potency was 10.2 µM (active). In assay [4], the ratio activity, negative = inhibition is 0.697%.

Turning to `CN(C)C(=O)CCSC(SCCC(=O)O)c1cccc(/C=C/c2ccc3ccc(Cl)cc3n2)c1` (stereo not drawn), the Potency entry in assay [1] and in assay [5] was “inactive” throughout. Further, in assay [2], the Potency is 2.87 µM (active). Also, in assay [4], the ratio activity, negative = inhibition is -0.229%.

Take `CN(C)c1ccc(C(=C2C=CC(=[N+](C)C)C=C2)c2c(O)c(S(=O)(=O)[O-])cc3cc(S(=O)(=O)O)ccc23)cc1`: in assay [1], the Potency result was “inactive”. For the same compound, the Potency in assay [2] was 14.4 µM (active); in assay [5], 36.1 µM (active). For the same compound, the ratio activity, negative = inhibition in assay [4] was 1.14%.

With `O=C(O)CC/C=C\CC[C@@H]1[C@@H](N2CCCCC2)[C@@H](O)C[C@@H]1OCc1ccc(-c2ccccc2)cc1`, in assay [1], the Potency is 0.501 µM (active). The Potency entry in assay [3] and in assay [5] was “inactive” in each case. Further, the ratio activity, negative = inhibition in assay [4] is -1.41%.

On to `Cn1c(O)c(N=NC(N)=S)c2ccccc21`, for which the Potency entry in assay [1], in assay [2] and in assay [5] was “inactive” each time.

For `CC(=O)[C@H]1CC[C@H]2[C@@H]3C=CC4=CC(=O)CC[C@@]4(C)[C@H]3CC[C@]12C`, the Potency result in assay [1] and in assay [3] was “inactive” throughout.

`c1ccc2c(c1)OCC(CN1CCCCC1)O2` (stereo not drawn): the Potency result in assay [1], in assay [2] and in assay [5] was “inactive” in each case. In addition, in assay [4], the ratio activity, negative = inhibition was 1.83%.

For `CCCCCc1ccc(C)cc1O`, the Potency entry in assay [1], in assay [2] and in assay [5] was “inactive” each time. Further, in assay [4], the ratio activity, negative = inhibition is 4.39%.

On to `O=C(O)Cc1cc(I)c(Oc2ccc(O)c(I)c2)c(I)c1`, for which the Potency entry in assay [1], in assay [3] and in assay [5] was “inactive” each time. The ratio activity, negative = inhibition in assay [4] was 4.37% [at 17.1 µM].

In the case of `CC(C)Cc1ccc([C@@H](C)C(=O)NS(C)(=O)=O)cc1`, the Potency result in assay [1], in assay [3] and in assay [5] was “inactive” throughout.

The values above are taken from PubChem BioAssay (NCATS).
